A selection: hits, their analogues and other compounds. The true share with any hit is near 6.7%.
Pf Dd2 inh: inhibitors of Plasmodium falciparum Dd2 growth; P. falciparum Dd2 growth, SYBR Green, 72 h; active compounds read low; activity change, % at 10 µM; actives 2.3% (n = 94,000); in the data active = activity change below about -80%; inconclusive = no clear call, values can overlap the other calls
T cruzi growth-1: inhibitors of T. cruzi proliferation; T. cruzi beta-gal in NIH3T3, GalScreen luminescence, 90 h; inhibition, % at 8.34 µM; actives 5.9% (n = 77,000);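 active = mean inhibition above about 93%, with at least 55% of replicates each passing it, limit read from the data, passing the limit was not always enough; inconclusive = only one of those two conditions holds; inactive = neither condition holds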
C diff HTS: blocks growth of Clostridium difficile. actives 0.25% (n = 86,000). growth activity, negative = inhibition, % at 16 µg/mL (by protocol). Clostridium difficile clinical isolate growth, OD600, 24 h; active compounds read low;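 active = mean growth activity at or below -80% and every replicate also at or below -80%; inconclusive = mean at or below -80% but some replicate above -80%; inactive = mean growth activity above -80%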;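 also: 0% = DMSO wells and -100% = levofloxacin 16 µg/mL wells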
T cruzi growth-2: Trypanosoma cruzi proliferation inhibition | actives 72% (n = 5,600) | inhibition, % at 8.35 µM | shares compounds with T cruzi growth-1 | T. cruzi beta-gal in NIH3T3, GalScreen luminescence, 90 h;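 active = mean replicate inhibition above about 95% and at least 55% of replicates individually reaching it, limit read from the data; inconclusive = only one of the two criteria is met; inactive = neither criterion is met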
T cruzi growth-3: blocks T. cruzi growth in NIH3T3 host cells. AID 651740. shares compounds with T cruzi growth-1. inhibition, % at 2.09 µM. T. cruzi beta-gal in NIH3T3, GalScreen luminescence, 90 h. actives 21% (n = 5,600);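 active = mean inhibition above about 95%, with at least 55% of replicates also reaching it, limit read from the data; inconclusive = meets just one of the two conditions; inactive = meets neither condition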;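 also: plate controls were neutral control median for no effect and positive control median for full effect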
NIH3T3 tox: cytotoxicity in mouse NIH/3T3 fibroblasts | NIH/3T3 viability, CellTiter-Glo ATP luminescence, 90 h | cytotoxicity (signal decrease), % at 8.35 µM | AID 651742 | actives 14% (n = 5,600) | shares compounds with T cruzi growth-1;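 active = mean signal decrease across replicates above about 35% based on untreated-well scatter, with enough replicates individually passing, limit read from the data; inconclusive = no rule stated though some were filed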;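 also: 0% = median of neutral control wells and 100% = median of positive control wells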
NIH3T3 tox 2: kills mouse NIH/3T3 fibroblasts; shares compounds with T cruzi growth-1; NIH/3T3 viability, CellTiter-Glo ATP luminescence, 90 h; inhibition, % at 24.9 µM; actives 56% (n = 5,600); AID 651744;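 active = mean loss of cell viability signal at or above a set limit, and enough replicates individually reaching it; inconclusive = meets only the mean limit or only the replicate share; inactive = meets neither condition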;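 also: 0% = median of neutral control wells and 100% = median of positive control wells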
An asterisk follows results filed as active; ? = inconclusive; / = not tested or not shown.

SMILES | Pf Dd2 inh | T cruzi growth-1 | C diff HTS | T cruzi growth-2 | T cruzi growth-3 | NIH3T3 tox | NIH3T3 tox 2
O=C(C[C@@H]1CC[C@H]2[C@@H](COC[C@H](O)CN2CCC(F)(F)F)O1)NCC1CCCCC1 | -13 | 109* | -2 | 46 | 13 | 8 | -1
C[C@H]1CN([C@@H](C)CO)C(=O)Cc2cc(NC(=O)CCCCCC(=O)Nc3ccccc3N)ccc2O[C@@H]1CN(C)C(=O)Nc1cccc2ccccc12 | -23 | / | -1 | / | / | / | /
Cc1noc(C)c1S(=O)(=O)Nc1ccc2c(c1)C(=O)N([C@@H](C)CO)C[C@@H](C)[C@H](CN(C)C(=O)Nc1ccc(F)cc1)O2 | 36 | 5 | / | / | / | / | /
COc1cccc(CN2CCC3(CC2)CN(C(=O)Nc2ccc(F)cc2)[C@H](CO)c2c3c3ccc(OC)cc3n2C)c1 | -35 | / | 52 | / | / | / | /
CN1C(=O)c2cc(NC(=O)C3CCCCC3)ccc2OC[C@H]2O[C@H](CC(=O)NCC3CCCCC3)CC[C@@H]21 | -26 | / | 18 | / | / | / | /
C[C@@H]1CN([C@H](C)CO)C(=O)c2cc(NC(=O)Nc3ccc(C(F)(F)F)cc3)ccc2O[C@@H](C)CCCCO[C@@H]1CN(C)S(=O)(=O)c1ccc(Cl)cc1 | -68 | 103* | 5 | 106* | 80 | 2 | -6
CN1C(=O)c2cc(NC(=O)c3ccc(F)c(F)c3)ccc2OC[C@@H]2O[C@@H](CC(=O)N[C@H]3CCN(Cc4ccccc4)C3)CC[C@@H]21 | / | 101* | / | 106* | 68 | 3 | 10
C[C@H]1CN([C@@H](C)CO)S(=O)(=O)c2ccc(/C=C/c3ccccc3)cc2O[C@H]1CN(C)C(=O)NC1CCCCC1 | -64 | 128* | -12 | 101* | 89 | -1 | 49*
C/C=C/c1ccc2c(c1)O[C@H](CN(C)S(=O)(=O)c1ccc(C)cc1)[C@H](C)CN([C@H](C)CO)S2(=O)=O | -11 | 117* | 4 | 107* | 52 | 6 | 78*
COc1ccccc1C#Cc1cnc2c(c1)C(=O)N([C@@H](C)CO)C[C@@H](C)[C@@H](CN(C)C(=O)c1ccc3c(c1)OCO3)O2 | -28 | / | 5 | / | / | / | /
O=C(C[C@@H]1C=C[C@@H](NC(=O)c2ccccc2)[C@@H](CO)O1)NCCc1ccncc1 | 12 | -32 | 0 | / | / | / | /
Cc1noc(C)c1NC(=O)N1C[C@@H](O)COC[C@H]2O[C@H](CC(=O)NCC3CC3)CC[C@@H]21 | / | 101* | -1 | 36 | 31 | -11 | -14
CO[C@@H]1CN(C)C(=O)c2ccc(NC(=O)c3ccccc3F)cc2OC[C@H](C)NC[C@@H]1C | 14 | 2 | / | / | / | / | /
O=C(C[C@H]1CC[C@H](NC(=O)Nc2ccc3c(c2)OCO3)[C@H](CO)O1)NCc1ccc(F)cc1 | 6 | 21 | 2 | / | / | / | /
COc1ccccc1CN1[C@H](CO)[C@@H](c2ccccc2)C12CN(C(C)=O)C2 | -47 | / | -6 | / | / | / | /
C[C@@H]1CN([C@H](C)CO)C(=O)c2cc(NC(=O)Nc3ccc(F)cc3)ccc2O[C@@H]1CN(C)C(=O)Nc1ccc(F)cc1 | -12 | -7 | 2 | / | / | / | /
COc1ccc(S(=O)(=O)N(C)C[C@H]2OCCCC[C@H](C)Oc3ccc(NS(=O)(=O)c4cn(C)cn4)cc3C(=O)N([C@H](C)CO)C[C@@H]2C)cc1 | -9 | 33 | -3 | / | / | / | /
C[C@@H]1CN([C@H](C)CO)S(=O)(=O)c2ccc(-c3cccc(F)c3)cc2O[C@@H]1CN(C)S(=O)(=O)c1ccc(F)cc1 | 0 | 98* | 3 | 100* | 89 | 47* | 47*
CN1c2ccc(-c3ccc(F)cc3)cc2[C@H]2[C@H](CCN2C(=O)Cc2ccccn2)[C@@H]1CO | -67 | ? | -29 | 110* | 54 | -36 | -7
COc1ccc(S(=O)(=O)N(C)C[C@H]2OCCCC[C@H](C)Oc3ccc(NC(=O)C4CCCCC4)cc3C(=O)N([C@H](C)CO)C[C@@H]2C)cc1 | -41 | 60 | 0 | / | / | / | /
CN1C(=O)c2cc(NC(=O)c3cccc(Cl)c3)ccc2OC[C@H]2O[C@@H](CC(=O)NC3CCCCC3)CC[C@H]21 | -10 | 107* | -2 | 104* | 45 | 27 | 38*
C[C@@H]1CCCCO[C@H](CN(C)Cc2ccncc2)[C@H](C)CN([C@@H](C)CO)C(=O)c2cc(NS(=O)(=O)c3cccs3)ccc2O1 | -30 | 17 | 0 | / | / | / | /
CCN1[C@H](C(=O)OC)[C@@H](CO)[C@@H]2Cn3c(ccc(-c4cccc(C(=O)N(C)C)c4)c3=O)[C@@H]21 | -19 | 96* | 4 | -38 | -44 | -12 | -14
C/C=C/c1cnc2c(c1)C(=O)N([C@@H](C)CO)C[C@H](C)[C@@H](CN(C)Cc1ccc(F)cc1)O2 | -21 | 37 | 3 | / | / | / | /
COCC(=O)Nc1ccc2c(c1)[C@H]1C[C@H](CC(=O)NCc3ccncc3)O[C@H](CO)[C@H]1O2 | 9 | 50 | -6 | / | / | / | /
SMILES | Pf Dd2 inh | T cruzi growth-1 | C diff HTS | T cruzi growth-2 | T cruzi growth-3 | NIH3T3 tox | NIH3T3 tox 2
C[C@@H]1CCCCO[C@H](CN(C)S(=O)(=O)c2ccc(Cl)cc2)[C@@H](C)CN([C@H](C)CO)C(=O)c2cc(NC(=O)CCC(F)(F)F)ccc2O1 | -58 | 23 | 8 | / | / | / | /
COc1ccc(C#Cc2ccc3c(c2)[C@H]2[C@H](CCN2C(=O)C2CC2)[C@H](CO)N3)cc1 | -46 | 104* | -11 | 110* | 67 | 0 | 41*
Cc1ccccc1S(=O)(=O)N1[C@H](C#N)[C@@H](c2ccccc2)[C@H]1CO | 28 | 19 | -4 | / | / | / | /
COc1ccc(S(=O)(=O)N[C@@H]2CC[C@H](CC(=O)NCCc3ccccc3)O[C@H]2CO)cc1 | 8 | / | -2 | / | / | / | /
C[C@H](CO)N1C[C@H](C)[C@@H](CN(C)C)OCCCC[C@H](C)Oc2ccc(NC(=O)Nc3ccc(F)cc3)cc2C1=O | 0 | 8 | 3 | / | / | / | /
CC(C)NC(=O)N1CC2(C1)[C@@H](c1ccccc1)[C@@H](CO)N2CCC(F)(F)F | 7 | / | -6 | / | / | / | /
Cc1noc(C)c1S(=O)(=O)Nc1ccc2c(c1)C(=O)N([C@@H](C)CO)C[C@H](C)[C@H](CN(C)Cc1ccc(C(F)(F)F)cc1)OCCCC[C@@H](C)O2 | -47 | 101* | -5 | 104* | 86 | -4 | 3
Cc1ccc(S(=O)(=O)N(C)C[C@H]2Oc3cc(Br)ccc3S(=O)(=O)N([C@H](C)CO)C[C@H]2C)cc1 | -6 | 67 | 14 | / | / | / | /
COc1ccc2c3c(n(C)c2c1)[C@@H](CO)N(CC1CC1)CC31CCN(C(=O)NC2CCCC2)CC1 | -76 | / | 16 | / | / | / | /
